Data on 40 molecules can be found in ChEMBL document CHEMBL3988442, “University of Dundee, Small-Polar-MMV Screening Library” (2021).

The first test deals with T1, Aspartate--tRNA(Asp/Asn) ligase (Mycobacterium tuberculosis (strain ATCC 25618 / H37Rv)) (UniProt P9WFW3).
T1 sequence (whole entry): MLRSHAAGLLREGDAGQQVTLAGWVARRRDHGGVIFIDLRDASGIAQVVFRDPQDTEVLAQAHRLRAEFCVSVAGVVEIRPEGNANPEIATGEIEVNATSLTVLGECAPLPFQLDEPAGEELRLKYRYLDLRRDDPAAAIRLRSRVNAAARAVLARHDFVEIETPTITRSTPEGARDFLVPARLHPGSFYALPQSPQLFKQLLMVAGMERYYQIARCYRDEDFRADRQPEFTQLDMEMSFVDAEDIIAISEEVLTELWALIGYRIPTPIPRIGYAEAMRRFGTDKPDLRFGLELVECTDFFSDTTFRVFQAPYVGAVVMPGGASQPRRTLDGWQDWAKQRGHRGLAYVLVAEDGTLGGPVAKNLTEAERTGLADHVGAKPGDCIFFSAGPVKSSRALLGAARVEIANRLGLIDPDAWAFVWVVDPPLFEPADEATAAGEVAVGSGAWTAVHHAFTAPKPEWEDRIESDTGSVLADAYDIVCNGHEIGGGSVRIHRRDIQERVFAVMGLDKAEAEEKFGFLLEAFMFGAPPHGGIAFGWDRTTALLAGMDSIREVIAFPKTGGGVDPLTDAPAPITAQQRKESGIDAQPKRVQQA
Put plainly: Assay for Asp RNA synthetase-1 from Mycobacterium tuberculosis. Further details: scale not given: direction of the effect not stated beside the values. The format is functional. The note with it: 30 µM.
With `CC(NC(=O)NCCCO)c1ccc2c(c1)OCCO2` (centres undefined), the Percent Effect was determined as 0.291%.

Turning to `CCCN1CCN(C(=O)c2scnc2C)CC1`, the Percent Effect was -0.389%.

Take `Cc1ncsc1C(=O)N(C)Cc1ccncc1`: the Percent Effect was -4.5%.

Take `CN1CCN(CCO)C(=O)C12CCN(Cc1ccsc1)CC2`: the Percent Effect is -3.89%.

For the molecule `Cc1noc(-c2ccc(N3CCCC(C(=O)N4CCSCC4)C3)nc2)n1` (centres undefined), the Percent Effect was -3.39%.

With `O=C1CCC2(CCCN(CCc3ccccc3)C2)N1Cc1cccnc1` (centres undefined), the Percent Effect was 4.25%.

Regarding `COc1ccc(CN2C[C@@H]3CCCO[C@@H]3[C@H](NS(C)(=O)=O)C2)cc1`, the Percent Effect was 5.42%.

In the case of `CN(C)S(=O)(=O)N1C[C@H](Oc2cccnc2)[C@H]2OCCC[C@H]21`, the Percent Effect was 2.32%.

On to `Cc1ccc([C@@H]2CN(C(=O)c3cccnn3)C[C@H]2NC(=O)C2CC2)cc1`, for which the Percent Effect was -3.85%.

On to `c1cc2nc(C3CCN(CC4CC4)CC3)nn2cc1N1CCCC1`, for which the Percent Effect was -1.69%.

Turning to `CCN1CCCC(CNC(=O)C2(c3cccc(Cl)c3)CC2)C1` (centres undefined), the Percent Effect amounted to 4.29%.

Take `Cc1cnn(C2CCCN(C(=O)C3=NN(C)C(=O)CC3)C2)c1` (centres undefined): the Percent Effect was determined as 3.95%.

On to `CCOCC(=O)N1C[C@@H](O)[C@H](N(C)Cc2ccc(OC)cc2)C1`, for which the Percent Effect was -0.849%.

Consider `Cc1cc(C2CCCN(C(=O)c3cnn(C)c3)C2)ccn1` (centres undefined), for which the Percent Effect is -6.03%.

As to `Cn1cccc1CCC(=O)N1CCC2(CC1)c1ccccc1CC2O` (centres undefined), the Percent Effect came to 2.11%.

`CSc1ccsc1C(=O)N1CCN(CC(C)(C)O)CC1`: the Percent Effect is 2.72%.

In the case of `CCCn1[nH]cc/c1=N\C(=O)CN1CCOC(Cn2cc(C)cn2)C1` (centres undefined), the Percent Effect was -3.84%.

Take `COCCc1ncc(CN2CCC(Oc3ccccc3C)CC2)cn1`: the Percent Effect stood at 1.13%.

Consider `CN(CCC#N)C(=O)CN1CCCC1c1ccsc1` (centres undefined), for which the Percent Effect was 2.1%.

In the next test the target is Shiga toxin 2 (Escherichia coli O157:H7) (UniProt P09385+P09386). Description: E. coli 0.157:H7 Shiga Toxin SOP - stx2 screening assay. The note with it: 30 µM. The arrangement: scale not given: direction of the effect not stated beside the values. The format is functional.
For the molecule `c1cnnc(NCC2CN(Cc3cccc4c3OCCO4)CCO2)c1` (centres undefined), the Percent Effect is -1.74%.

For `O=C(NCC1CCOC1)c1csc(-c2cccc(Cl)c2)n1` (centres undefined), the Percent Effect turned out to be 5.81%.

As for `COc1ccc2c(c1)CCN(CCC(=O)O)CC2`, the Percent Effect was -33.8%.

As for `Cc1ccccc1CSc1nc(N)cc(N2CCOC(C(N)=O)C2)n1` (centres undefined), the Percent Effect is -13.5%.

Turning to `Cc1ccc2c(n1)N(C)CCN(C(=O)C1CC1)C2`, the Percent Effect was -13.9%.

Consider `Fc1cc(CNCc2ccc3c(c2)CCO3)ccc1N1CCOCC1`, for which the Percent Effect is -16.1%.

With `CC(C)N1CCC(CNCc2c[nH]nc2C(C)(C)C)C1` (centres undefined), the Percent Effect is 11.2%.

As for `CCN(CC1CCOC1)C(=O)Nc1ccc(N2CCCC2)nc1` (centres undefined), the Percent Effect worked out at 1.73%.

Take `CC(C)C(C(=O)N1CCN(c2ccncc2)CC1)n1cncn1` (centres undefined): the Percent Effect is -47.8%.

As to `CC(C)Cc1cc(C(=O)NCCc2ccc(S(C)(=O)=O)cc2)[nH]n1`, the Percent Effect was -19.9%.

As for `Cc1nccn1CC1CCCN1S(=O)(=O)Cc1ccccc1F` (centres undefined), the Percent Effect was -2.92%.

On to `Cc1nccn1-c1cc(CNC(=O)c2ccccn2)ccn1`, for which the Percent Effect is -3.43%.

Turning to `O=C(c1ccccn1)N1Cc2nccn2CC(COc2cccnc2)C1` (centres undefined), the Percent Effect is -14.8%.

For the molecule `O=C(CCc1cccnc1)N(Cc1ccsc1)CC1CCCO1` (centres undefined), the Percent Effect was -0.116%.

With `CC(NC(=O)CCCOc1ccccc1)c1nnc2n1CCCCC2` (centres undefined), the Percent Effect was determined as 19.8%.

As for `COCCOc1ccc(NC(=O)N2CCCC2c2cc(C)no2)cn1` (centres undefined), the Percent Effect was found to be 25.9%.

With `Cc1nn(C)c(Cl)c1CNCc1cccnc1N1CCN(C)CC1`, the Percent Effect was -1.67%.

Regarding `CC(C)c1n[nH]c(C2CN(Cc3nnc(C4CC4)o3)CCO2)n1` (centres undefined), the Percent Effect turned out to be 0.109%.

On to `CC(=O)N(Cc1noc(C2CC2)n1)C1CCN(Cc2cccnc2)C1` (centres undefined), for which the Percent Effect was determined as 12.6%.

For `CC(NC(=O)NCc1ccc(Cl)s1)c1ccccn1` (centres undefined), the Percent Effect is -14.6%.

Consider `COc1cccc(CNC(CN2CCN(C)CC2)c2ccccc2)c1` (centres undefined), for which the Percent Effect is -26%.

Turning to `CC(NC(=O)NCCCO)c1ccc2c(c1)OCCO2` (centres undefined), the Percent Effect was -10.2%.

For the molecule `CCCN1CCN(C(=O)c2scnc2C)CC1`, the Percent Effect is 5.75%.

With `Cc1ncsc1C(=O)N(C)Cc1ccncc1`, the Percent Effect was 27.3%.

For the molecule `CN1CCN(CCO)C(=O)C12CCN(Cc1ccsc1)CC2`, the Percent Effect was -1.74%.

Regarding `Cc1noc(-c2ccc(N3CCCC(C(=O)N4CCSCC4)C3)nc2)n1` (centres undefined), the Percent Effect is 10.1%.

For `O=C1CCC2(CCCN(CCc3ccccc3)C2)N1Cc1cccnc1` (centres undefined), the Percent Effect is -5.68%.

On to `COc1ccc(CN2C[C@@H]3CCCO[C@@H]3[C@H](NS(C)(=O)=O)C2)cc1`, for which the Percent Effect is -24%.

As to `CN(C)S(=O)(=O)N1C[C@H](Oc2cccnc2)[C@H]2OCCC[C@H]21`, the Percent Effect is -12%.

As to `Cc1ccc([C@@H]2CN(C(=O)c3cccnn3)C[C@H]2NC(=O)C2CC2)cc1`, the Percent Effect came out at 29.5%.

As for `c1cc2nc(C3CCN(CC4CC4)CC3)nn2cc1N1CCCC1`, the Percent Effect was -3.75%.

Consider `CCN1CCCC(CNC(=O)C2(c3cccc(Cl)c3)CC2)C1` (centres undefined), for which the Percent Effect is -31.2%.

As to `Cc1cnn(C2CCCN(C(=O)C3=NN(C)C(=O)CC3)C2)c1` (centres undefined), the Percent Effect worked out at 3.74%.

As to `CCOCC(=O)N1C[C@@H](O)[C@H](N(C)Cc2ccc(OC)cc2)C1`, the Percent Effect turned out to be 14.7%.

Take `Cc1cc(C2CCCN(C(=O)c3cnn(C)c3)C2)ccn1` (centres undefined): the Percent Effect was -7.91%.

Regarding `Cn1cccc1CCC(=O)N1CCC2(CC1)c1ccccc1CC2O` (centres undefined), the Percent Effect was -22.3%.

Consider `CSc1ccsc1C(=O)N1CCN(CC(C)(C)O)CC1`, for which the Percent Effect is -13.5%.

Take `CCCn1[nH]cc/c1=N\C(=O)CN1CCOC(Cn2cc(C)cn2)C1` (centres undefined): the Percent Effect came out at 8.34%.

On to `COCCc1ncc(CN2CCC(Oc3ccccc3C)CC2)cn1`, for which the Percent Effect came to 1.32%.

On to `CN(CCC#N)C(=O)CN1CCCC1c1ccsc1` (centres undefined), for which the Percent Effect stood at 22%.
